Measurements published in PubChem BioAssay (Tox21).
Records with an inconclusive call do not appear. Where a call stands in place of a potency, no number is given. The source made the active and inactive calls. Unless noted, the call rests on the fitted dose curve.

System: not listed separately
Assay: qHTS assay to identify small molecule agonists of the sonic hedgehog signaling (Shh) pathway (AID 1259368); further: nearly all actives have a fitted effect of over 15% in size; further: potency means the concentration at half of the fitted maximal effect;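 on activity change: NIH/3T3-derived 3T3Gli1-Luc cells carrying a stable Gli1-driven firefly luciferase reporter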
Conditions: NIH/3T3 Gli1-Luc reporter, luciferase, 24 h; series mostly up to 92.4 µM
Summary of the method: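 Steps: seed 3T3 Gli1-Luc cells, incubate 4 hr at 37 C, pin-transfer compounds in DMSO alongside a positive control, incubate 24 hr, add luciferase detection reagent, wait 30 min at room temperature, read luminescence.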

Row | Structure (SMILES) | Potency
1 | C=C(C)C1CC=C(C)C(O)C1 (stereo not drawn) | inactive
2 | CCCCCOC(=O)Nc1nc(=O)n([C@@H]2O[C@H](C)[C@@H](O)[C@H]2O)cc1F | inactive
3 | O=C(O)c1ccccc1-c1ccc(C(F)(F)F)cc1 | inactive
4 | CCCCCCCCCCCl | inactive
5 | CCCCNc1ccccc1 | inactive
6 | NC1CCN(c2cccc(Cl)n2)CC1 | inactive
7 | OCC(CO)(CO)COCC(CO)(CO)CO | inactive
8 | O=C(O)c1ccccc1S | inactive
9 | CC(=O)NC(Cc1ccccc1)C(=O)O (stereo not drawn) | inactive
10 | COc1ccc(N=[N+]([O-])c2ccc(OC)cc2)cc1 | 121 nM (active)
11 | CCCCCCCCN(C)CCCCCCCC | inactive

System: not listed separately
Assay: qHTS assay to identify small molecule antagonists of the sonic hedgehog signaling (Shh) pathway (AID 1259369); further: nearly all actives have a fitted effect of over 45% in size; further: potency means the concentration at half of the fitted maximal effect
Conditions: NIH/3T3 Gli1-Luc reporter, Shh antagonist, luminescence 24 h; series mostly up to 92.4 µM
Summary of the method: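 Inhibition of Shh signalling is measured as reduced Gli1-response-element firefly luciferase output in an NIH/3T3-derived stable reporter clone stimulated with conditioned medium for 24hr.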

Row | Structure (SMILES) | Potency | activity change, negative = inhibition
12 | O=c1[nH]c(=O)n([C@H]2O[C@H](CO)[C@@H](O)[C@@H]2O)cc1/C=C\Br | inactive | 
13 | C=C(C)C(=O)NCCC[N+](C)(C)C | inactive | 
14 | NCCN1CCNC1=O | inactive | 
15 | Cc1cc(C)c(NC(=O)CN(CC(=O)O)CC(=O)O)c(C)c1Br | inactive | 
16 | CCCC(=O)O[C@]1(C(=O)CCl)[C@@H](C)C[C@H]2[C@@H]3CCC4=CC(=O)C=C[C@]4(C)[C@@]3(F)C(=O)C[C@@]21C | inactive | 
17 | CCC(C)OC(=O)N1CCCCC1CCO (stereo not drawn) | inactive | 
18 | CCCCCCC(=O)OCC | inactive | 
19 | O=C(O)c1ccc[n+]([O-])c1 | inactive | 
20 | CC(C)COC(=O)c1ccccc1O | inactive | 
21 | COc1ccc2cc(C=O)ccc2c1 | inactive | 
22 | COc1cccc(Br)c1 | inactive | 
23 | CC1=CCC2C(C1)C2(C)C (stereo not drawn) | 17200 nM (active) | 
24 | C=C[Si](OC)(OC)OC | inactive | 
25 | CC(C)CCCC(C)NCCC(C)C (stereo not drawn) | inactive | 
26 | CSc1nc(NC2CC2)nc(NC(C)(C)C)n1 | 1540 nM (active) | 
27 | CC(C)c1cccc(C(C)C)c1N | inactive | 
28 | CC(=O)CCc1ccc(O)cc1 | inactive | 
29 | C1C2OC2C2C1C1CC2C2OC12 (stereo not drawn) | inactive | 
30 | CC1=CC(C)C(C=O)C(C)C1 (stereo not drawn) | inactive | 

Row | Structure (SMILES) | Potency | activity change, negative = inhibition
31 | CNc1ncnc2nc[nH]c12 | inactive | 
32 | Cn1ccc2cc3c(cc21)CCN3C(=O)Nc1cccnc1 |  | 1.03% [at 19 µM] (inactive)
33 | CC/C=C\CCCCO | inactive | 
34 | c1ccc2cnncc2c1 | inactive | 
35 | NC(=O)c1c(Cl)cccc1Cl | inactive | 
36 | COc1cc(CCC(C)=O)ccc1O | inactive | 
37 | COc1cc(C(=O)N2CCOCC2)cc(OC)c1OC | inactive | 
38 | C=C(C)C1CC=C(C)C(O)C1 (stereo not drawn) | inactive | 
39 | CCCCCOC(=O)Nc1nc(=O)n([C@@H]2O[C@H](C)[C@@H](O)[C@H]2O)cc1F | inactive | 
40 | O=C(O)c1ccccc1-c1ccc(C(F)(F)F)cc1 | inactive | 
41 | CCCCCCCCCCCl | inactive | 
42 | CCCCNc1ccccc1 | inactive | 
43 | NC1CCN(c2cccc(Cl)n2)CC1 | 1330 nM (active) | 
44 | OCC(CO)(CO)COCC(CO)(CO)CO | inactive | 
45 | O=C(O)c1ccccc1S | inactive | 
46 | CC(=O)NC(Cc1ccccc1)C(=O)O (stereo not drawn) | inactive | 
47 | COc1ccc(N=[N+]([O-])c2ccc(OC)cc2)cc1 | inactive | 
48 | CCCCCCCCN(C)CCCCCCCC | inactive | 

Biological target: Estrogen receptor beta (Homo sapiens) (UniProt Q92731)
Sequence (Q92731 whole entry, looked up): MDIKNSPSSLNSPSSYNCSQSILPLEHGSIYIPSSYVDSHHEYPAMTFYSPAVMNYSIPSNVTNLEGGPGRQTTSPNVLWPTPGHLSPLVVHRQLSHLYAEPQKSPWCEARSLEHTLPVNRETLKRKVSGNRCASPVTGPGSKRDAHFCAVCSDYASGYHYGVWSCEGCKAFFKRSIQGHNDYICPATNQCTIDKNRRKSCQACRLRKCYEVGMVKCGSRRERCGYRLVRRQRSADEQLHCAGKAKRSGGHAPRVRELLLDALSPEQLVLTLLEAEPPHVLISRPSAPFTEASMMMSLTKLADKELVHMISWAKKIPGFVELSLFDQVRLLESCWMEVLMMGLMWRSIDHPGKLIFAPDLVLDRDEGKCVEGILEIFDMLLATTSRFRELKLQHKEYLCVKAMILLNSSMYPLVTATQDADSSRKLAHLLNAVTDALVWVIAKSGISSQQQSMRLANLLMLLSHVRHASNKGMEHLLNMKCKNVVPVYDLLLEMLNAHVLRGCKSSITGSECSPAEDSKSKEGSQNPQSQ
Assay: qHTS assay to identify small molecule agonists of the estrogen receptor beta (ER-beta) signaling pathway (AID 1259377; active means well fitted activation curve with a large enough effect in the signal ratio in the repeat runs, not every such curve was filed as active; the % refers to the signal ratio)
Conditions: ER-beta-UAS-bla HEK293T, beta-lactamase FRET ratio, 16 h; series mostly up to 92.4 µM
Summary of the method: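 Read-out: beta-lactamase FRET fluorescence. Cell line: ER-beta-UAS-bla HEK293T in 2% charcoal-stripped FBS. Exposure: 16 hr at 37C. Substrate step: 2 h at room temperature.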

Row | Structure (SMILES) | outcome | activation
49 | CCC(C)OC(=O)N1CCCCC1CCO (stereo not drawn) | inactive | 
50 | O=C(O)c1ccc[n+]([O-])c1 | inactive | 
51 | COc1cccc(Br)c1 | inactive | 
52 | CC1=CCC2C(C1)C2(C)C (stereo not drawn) | inactive | 
53 | C=C[Si](OC)(OC)OC | inactive | 
54 | Cn1ccc2cc3c(cc21)CCN3C(=O)Nc1cccnc1 |  | -2.3% [at 19 µM] (inactive)
55 | CCCCCOC(=O)Nc1nc(=O)n([C@@H]2O[C@H](C)[C@@H](O)[C@H]2O)cc1F | inactive | 
56 | COc1ccc(N=[N+]([O-])c2ccc(OC)cc2)cc1 | inactive | 

Biological target: Estrogen receptor beta (Homo sapiens) (UniProt Q92731)
Assay: qHTS assay to identify small molecule antagonists of the estrogen receptor beta (ER-beta) signaling pathway (AID 1259378; active means well fitted inhibition curve with a large enough effect in the signal ratio in the repeat runs, not every such curve was filed as active; the % refers to the signal ratio)
Conditions: ER-beta-UAS-bla HEK293T, beta-lactamase FRET ratio, 16 h; series mostly up to 92.4 µM
Summary of the method: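 ER-beta-UAS-bla HEK293T (GripTite) cells in 2% charcoal-stripped FBS medium were preincubated 6 hr at 37C, dosed with compound, then stimulated with 1 nM E2 (final) for 16 hr; beta-lactamase reporter read by B/G FRET fluorescence after 2 hr substrate loading.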

Row | Structure (SMILES) | Potency
57 | Cc1cc(C)c(NC(=O)CN(CC(=O)O)CC(=O)O)c(C)c1Br | inactive
58 | CCCCCCC(=O)OCC | inactive
59 | COc1ccc2cc(C=O)ccc2c1 | inactive
60 | CC(C)CCCC(C)NCCC(C)C (stereo not drawn) | inactive
61 | CC(=O)CCc1ccc(O)cc1 | inactive
62 | COc1cc(CCC(C)=O)ccc1O | inactive
63 | COc1cc(C(=O)N2CCOCC2)cc(OC)c1OC | inactive
64 | CCCCNc1ccccc1 | inactive
65 | NC1CCN(c2cccc(Cl)n2)CC1 | inactive
66 | O=C(O)c1ccccc1S | inactive

System: not listed separately
Assay: qHTS assay to identify small molecule agonists of the androgen receptor (AR) signaling pathway in the presence of an antagonist - cell viability counter screen (AID 1259379; active means well fitted cell-killing curve with a large enough effect in the repeat runs;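 further: MDA-kb2 human breast cancer cells carrying an MMTV luciferase reporter; nearly all actives have a fitted effect of over 25% in size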)
Conditions: MDA-kb2 viability, CellTiter-Fluor, 16 h; series mostly up to 92.4 µM
Summary of the method: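 Fluorescence from CellTiter-Fluor, added after 15 hr and read 1 hr later, gave cell viability. Cells were MDA-kb2 exposed to compounds (15 concentrations) in the presence of 3.0uM nilutamide at 37C, 0% CO2.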

Row | Structure (SMILES) | Potency
67 | O=c1[nH]c(=O)n([C@H]2O[C@H](CO)[C@@H](O)[C@@H]2O)cc1/C=C\Br | inactive
68 | C=C(C)C(=O)NCCC[N+](C)(C)C | inactive
69 | NCCN1CCNC1=O | inactive
70 | Cc1cc(C)c(NC(=O)CN(CC(=O)O)CC(=O)O)c(C)c1Br | inactive
71 | CCCC(=O)O[C@]1(C(=O)CCl)[C@@H](C)C[C@H]2[C@@H]3CCC4=CC(=O)C=C[C@]4(C)[C@@]3(F)C(=O)C[C@@]21C | inactive
72 | CC(C)COC(=O)c1ccccc1O | inactive
73 | COc1ccc2cc(C=O)ccc2c1 | inactive
74 | CC(C)CCCC(C)NCCC(C)C (stereo not drawn) | inactive
75 | CSc1nc(NC2CC2)nc(NC(C)(C)C)n1 | inactive
76 | CC(C)c1cccc(C(C)C)c1N | inactive
77 | CC(=O)CCc1ccc(O)cc1 | inactive
78 | C1C2OC2C2C1C1CC2C2OC12 (stereo not drawn) | inactive
79 | CC1=CC(C)C(C=O)C(C)C1 (stereo not drawn) | inactive
80 | CNc1ncnc2nc[nH]c12 | inactive
81 | CC/C=C\CCCCO | inactive
82 | c1ccc2cnncc2c1 | inactive
83 | NC(=O)c1c(Cl)cccc1Cl | inactive
84 | COc1cc(C(=O)N2CCOCC2)cc(OC)c1OC | inactive
85 | C=C(C)C1CC=C(C)C(O)C1 (stereo not drawn) | inactive
86 | O=C(O)c1ccccc1-c1ccc(C(F)(F)F)cc1 | inactive
87 | CCCCCCCCCCCl | inactive
88 | CCCCNc1ccccc1 | inactive
89 | NC1CCN(c2cccc(Cl)n2)CC1 | inactive
90 | OCC(CO)(CO)COCC(CO)(CO)CO | inactive
91 | O=C(O)c1ccccc1S | inactive
92 | CC(=O)NC(Cc1ccccc1)C(=O)O (stereo not drawn) | inactive
93 | CCCCCCCCN(C)CCCCCCCC | inactive
